Laboratory results reported in PubChem BioAssay (EPA / NIEHS).
Values joined by “and” are separate entries in the source; they are usually repeats but may differ in a detail not shown here. Equal entries are not always repeated. Results filed as inconclusive are left out. Where a structure was tested more than once in an assay, its records may differ in their call. Active and inactive are the calls of the source. The calls were made as follows: active = hit-call score of the fitted dose curve at least 0.9, where 1 is the maximum; inconclusive = response in the unintended direction; inactive = score below 0.9.

Assay: TOX21_p53_BLA_p4_viability: Viability Assessment in the Tox21 HCT-116 p53 Agonism Beta-lactamase Assay, Phase 4 (AID 2283597);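 also: hits lower the luminescence signal meaning cytotoxicity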
In short: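 Cytotoxicity was inferred from loss of CellTiter-Glo luminescence. HCT116 cells had been dosed with compounds after 5 h plating, incubated 16 h at 37C and 5% CO2, and exposed to the CCF4-AM substrate for 2 h.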

Compound	outcome	AC50
Cc1cc(-c2ccc(N)c(C)c2)ccc1N	inactive	–
CCOC(=O)C(O)(c1ccc(Cl)cc1)c1ccc(Cl)cc1	–	59.7 µM (active) and 25.1 µM (active)
OCC(O)CO	inactive	–
ClC(Cl)=C(c1ccc(Cl)cc1)c1ccc(Cl)cc1	inactive	–
NS(=O)(=O)C(F)(F)C(F)(F)C(F)(F)C(F)(F)C(F)(F)C(F)(F)C(F)(F)C(F)(F)F	inactive	–
CC(c1ccc(O)cc1)(c1ccc(O)cc1)c1ccc(O)cc1	inactive	–
CN(C)CCO	inactive	–
c1cc2ccc3cccc4ccc(c1)c2c34	inactive	–
CCC(C)(c1ccc(O)cc1)c1ccc(O)cc1	inactive	77.1 µM (active)
ClC1=C(Cl)[C@]2(Cl)[C@@H]3[C@@H](Cl)[C@H]4O[C@H]4[C@@H]3C1(Cl)C2(Cl)Cl	–	65.1 µM (active)
Oc1ccc(C(c2ccc(O)cc2)(C(F)(F)F)C(F)(F)F)cc1	–	63.7 µM (active) and 71.3 µM (active)
C=CC(=O)NCNC(=O)C=C	inactive	–
Cc1ccc(O)c(C)c1	inactive	–
CC(C)(O)C(=O)Nc1ccc([N+](=O)[O-])c(C(F)(F)F)c1	inactive	–
C[C@]12CCC(=O)C=C1CC[C@@H]1[C@@H]2CC[C@]2(C)C(=O)CC[C@@H]12	inactive	–
CC(C)C(=O)OCC(C)(C)C(OC(=O)C(C)C)C(C)C (stereo not given)	inactive	–
O=NN(c1ccccc1)c1ccccc1	inactive	–
O=C(N[C@H]1CN2CCC1CC2)c1cc2ccoc2cn1	inactive	–
CO/C=C(/C(=O)OC)c1ccccc1COc1cccc(C(F)(F)F)n1	inactive	–
